Reference: PubChem BioAssay AID687016 (The Scripps Research Institute Molecular Screening Center, 2013)
Out of some 370,000 compounds screened, about 2,800 (0.76%) were called active. The sample as a whole holds a higher share of actives than the screen did. Unmarked numbers belong to inactive results. No stated cut-off is given here; in the data, active means inhibition above about 21%; inactive means the rest.

Biological target: E3 ubiquitin-protein ligase UHRF1 (Homo sapiens) (UniProt Q96T88)
Experiment: UHRF1 methylated DNA binding inhibitors, primary screen, counter-screen for MBD2 inhibitor project, biochemical, TR-FRET, human UHRF1, single concentration (AID 687016);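 further: UHRF1 SRA domain binding a hemimethylated CpG hairpin DNA probe; 0% = median of test compound wells and 100% = reference inhibitor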
Details: UHRF1 binding to methylated oligo, at 4.4 µM, hits give high values

Chain of E3 ubiquitin-protein ligase UHRF1 (Homo sapiens) (Q96T88 whole entry, looked up, the tested form may be a part): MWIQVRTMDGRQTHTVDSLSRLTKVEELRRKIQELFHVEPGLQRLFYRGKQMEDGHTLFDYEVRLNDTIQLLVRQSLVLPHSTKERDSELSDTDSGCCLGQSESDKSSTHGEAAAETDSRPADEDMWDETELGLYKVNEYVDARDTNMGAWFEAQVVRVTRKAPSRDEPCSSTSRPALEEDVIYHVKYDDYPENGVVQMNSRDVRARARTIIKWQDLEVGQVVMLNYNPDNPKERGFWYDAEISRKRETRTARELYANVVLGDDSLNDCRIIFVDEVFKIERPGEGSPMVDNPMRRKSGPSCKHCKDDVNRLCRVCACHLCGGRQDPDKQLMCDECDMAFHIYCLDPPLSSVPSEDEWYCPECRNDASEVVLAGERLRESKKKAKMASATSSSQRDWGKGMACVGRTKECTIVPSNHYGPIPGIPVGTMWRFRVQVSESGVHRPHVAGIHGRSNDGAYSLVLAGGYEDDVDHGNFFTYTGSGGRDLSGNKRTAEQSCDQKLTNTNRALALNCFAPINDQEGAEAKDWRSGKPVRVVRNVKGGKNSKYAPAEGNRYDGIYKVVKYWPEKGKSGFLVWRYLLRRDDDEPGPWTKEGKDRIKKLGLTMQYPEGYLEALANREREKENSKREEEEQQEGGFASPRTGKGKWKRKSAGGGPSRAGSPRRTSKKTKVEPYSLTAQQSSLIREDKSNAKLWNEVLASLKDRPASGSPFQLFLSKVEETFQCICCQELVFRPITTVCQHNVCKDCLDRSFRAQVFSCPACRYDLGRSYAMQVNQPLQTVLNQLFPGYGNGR

Row | SMILES | inhibition
1 | COc1ccc(Cl)cc1NC(=O)CCS(=O)(=O)c1ccc(Br)cc1 | 45.2% (active)
2 | COc1ccc2[nH]c3c(C)c4cc[n+](C)cc4c(C)c3c2c1 | 92.9% (active)
3 | Cc1cc(C)nc(NC(=S)N2CCN(c3ccc(C(F)(F)F)cn3)CC2)c1 | -0.11%
4 | COc1ccccc1N(CC(=O)N/N=C(\C)c1ccccc1O)S(=O)(=O)c1ccc(C)cc1 | -1.56%
5 | Cc1cccc(NC(=O)C2CCCN(C(=O)Nc3ccc(F)cc3)C2)c1C (centres undefined) | 10.2%
6 | CC(C)CC(COCc1ccc(Cl)cc1)N1CCN(C(=O)c2ccc(C(F)(F)F)cc2)CCC1=O (centres undefined) | 10.1%
7 | CCCCNC(=O)C[C@H]1C[C@@]2(C(=O)OC)C(=C[C@H](COCc3ccccc3)O[C@@H]2C)N(Cc2ccc(Cl)cc2Cl)C1=O | 1.55%
8 | Cc1ccccc1CN1CCCCC(NC(=O)Nc2ccccc2F)C1=O (centres undefined) | -1.71%
9 | COc1nc(Oc2ccc(=O)n(C)n2)nc(N(C)C)n1 | -0.4%
10 | CC(=O)c1ccc(OCC(=O)N(C)C2CCS(=O)(=O)C2)cc1 (centres undefined) | 1.81%
11 | CC(=O)O[C@@]1(C(C)=O)CCC2[C@H]3C=C(C)C4=CC(=O)CC[C@@]4(C)C3CC[C@]21C (some centres undefined) | 2.53%
12 | COc1ccc(S(=O)(=O)n2cnc3ccccc32)c(C)c1 | 1.22%
13 | CCCC1CCC2(CCCN2CCOC(=O)NCc2ccccc2)CC1 (centres undefined) | 0.86%
14 | CCN(CC)CCOc1ccc2c(c1)C(=NNC(=O)c1ccccn1)c1cc(OCCN(CC)CC)ccc1-2 | 105% (active)
15 | COc1ccc(C)c(Cn2c(-c3nonc3N)nc3ccccc32)c1 | -5.53%
16 | COc1ccc(C(=O)OCC(=O)c2ccc(C)c(S(=O)(=O)N3CCOCC3)c2)cc1OC | -0.9%
17 | COC(=O)[C@]12C[C@H](CC(=O)NCCc3ccccc3OC)C(=O)N(Cc3ccco3)C1=C[C@H](C(C)C)O[C@@H]2C1CC1 | 3.75%
18 | CN(C)C(=O)c1cccc(-c2cnc3c(NC=O)cc(-c4ccc(C(=O)N5CCOCC5)cc4)cn23)c1 | -6.57%
19 | Cc1ccccc1CSc1nnc(CCCCCNC(=O)OC(C)(C)C)o1 | 0.59%
20 | CCN(CC)CCNC(=O)Cn1cnc2sc(C)c(S(=O)(=O)N3CCOCC3)c2c1=O | 6.01%
21 | CCCCOc1ccc(C(=O)NCc2ccco2)cc1 | 25% (active)
22 | C=CCN1C(C(=O)OC)CN(Cc2cn(Cc3ccccc3)nn2)CCS1(=O)=O (centres undefined) | 15.8%
23 | Cc1ccccc1CS(=O)(=O)Cc1ccc(C(=O)Nc2ccc(Cl)cc2)o1 | 0.04%

Row | SMILES | inhibition
24 | CCOc1ccc(-n2c(SCC(=O)Nc3cc(C)c(NC(=O)c4ccccc4)cc3OC)nnc2-c2cccs2)cc1 | -0.28%
25 | Cc1ccc(NC(=O)c2cc(C)nn2-c2ccccc2)c(C)c1 | -1.23%
26 | O=C(c1cccc(C(F)(F)F)c1)N1CC[C@H]2[C@H](CCCN2Cc2cc(F)cc(F)c2)C1 | -0.64%
27 | C=C1c2c(Cl)ccc(O)c2C(O)=C2C(=O)[C@]3(O)C(O)=C(C(N)=O)C(=O)[C@@H](N(C)C)[C@@H]3[C@@H](O)C12 (some centres undefined) | 58.9% (active)
28 | CC(C)c1ccc(C2C(C#N)=C(N)Oc3c2oc(CO)cc3=O)cc1 (centres undefined) | -3.69%
29 | COc1ccc(OC)c(S(=O)(=O)Nc2cccc(-c3ccc4nncn4n3)c2)c1 | -0.61%
30 | CCC(C(=O)OC)n1cnc2scc(-c3ccc(C)cc3)c2c1=O (centres undefined) | 0.64%
31 | CCCCCCCCNS(=O)(=O)/C=C/c1cc(C)ccc1CNC(=O)OC(C)(C)C | -7.08%
32 | Cc1c[nH]c2cccc(-c3ccc(Cl)cc3)c12 | -1.82%
33 | CC1CN(CCOc2ccccc2[N+](=O)[O-])CC(C)O1 (centres undefined) | 0.96%
34 | COc1ccc(C#CCNCc2ccc(OC)cc2OC)cc1 | -1.17%
35 | CCCCN(C)Cc1c(C)[nH]c2ccc(Cl)cc2c1=O | 27% (active)
36 | O=C(CSc1nc2c(c(=O)[nH]1)CCCC2)N1CCCCC1 | 4.3%
37 | Cc1cccc(NC(=O)C2CCCN2S(=O)(=O)c2ccc(F)cc2)c1C (centres undefined) | 42.7% (active)
38 | Cc1ccc(-n2c(SCC(=O)Nc3ccc(S(=O)(=O)Nc4nccs4)cc3)nnc2-c2ccncc2)cc1 | -0.73%
39 | C[C@@H]1COc2cccc(N3CCCC3)c2S(=O)(=O)N1C | 0.4%
40 | Cc1nc2ccc(C(=O)N3CCN(C(=O)C(C)(C)C)CC3)cc2n1C1CCCC1 | 0.45%
41 | O=C(COc1cccc(Cl)c1)NCc1ccccc1 | 36% (active)
42 | Nc1ncnc2c1ncn2C1OC(CO)CC1O (centres undefined) | 60.9% (active)
43 | COC(=O)Cc1c(O)ccn(Cc2cccc(C(F)(F)F)c2)c1=O | -0.17%
44 | CCOC(=O)[C@]12CCCCC/C=C\1N(Cc1ccc(OC)cc1)C(=O)[C@H]2CC(=O)NCc1ccc(C)o1 | -2.03%
45 | Cc1cc(C)c(OCCN2CC(C)OC(C)C2)c(Br)c1 (centres undefined) | 22.5% (active)
46 | COc1ccc(CCNC(=O)CSc2nc3c([nH]2)c(=O)n(C)c(=O)n3C)cc1 | -0.65%

Row | SMILES | inhibition
47 | CC(=O)Nc1ccc(OC[C@@H](O)CN2CCC(C(O)(c3ccccc3)c3ccccc3)CC2)cc1 | 1.32%
48 | O=C(NCc1ccc(Cl)cc1)C1CCCN(c2nc3ccccc3o2)C1 (centres undefined) | 2.81%
49 | CC(C)CC1C(=O)N(Cc2cn(CC3CCCCC3)nn2)CCS(=O)(=O)N1Cc1ccc(-c2ccc(Cl)cc2)cc1 (centres undefined) | -1.68%
50 | CN(C)CCNC(=O)Cc1ccc([N+](=O)[O-])cc1 | -0.93%
51 | CN(CCO)c1cccc2c1S(=O)(=O)N(Cc1cn(Cc3ccc(C(F)(F)F)cc3)nn1)Cc1ccccc1O2 | 1.05%
52 | COc1ccc(N2CCN(CCNS(=O)(=O)c3ccc(C(C)(C)C)cc3)CC2)cc1 | 0.26%
53 | COc1ccc(N2C(=O)C(CC(=O)Nc3ccc(F)cc3)N(CCc3cccs3)C2=O)cc1 (centres undefined) | 1.34%
54 | O=C(CNC(=O)c1ccccc1F)OCC(=O)c1c[nH]c2ccccc12 | -1.49%
55 | Cc1ccc(NC(=O)OCc2cncs2)cc1 | 49.5% (active)
56 | Cc1ccc(C)c(NC(=O)CCS(=O)(=O)c2ccccc2)c1 | 5.41%
57 | CC(=O)c1cccc(-c2cnc3c(NC=O)cc(-c4ccc(N(C)C)cc4)cn23)c1 | 31.6% (active)
58 | COc1cccc(CSc2nnc(-c3cccnc3)n2Cc2ccccc2)c1 | -0.03%
59 | CCCCCCN1CCS(=O)(=O)N(Cc2ccc(C(F)(F)F)cc2)C(C(=O)OC)C1 (centres undefined) | -2.34%
60 | O=C(CSc1nnc(-c2ccccn2)n1-c1ccc(Cl)cc1)Nc1ccccc1-c1ccccc1 | -0.44%
61 | CN(C)CCn1c(=S)[nH]c2ccc(Cl)cc2c1=O | -4.42%
62 | COc1nc(N(C)C)nc(N2CC(=O)N(CCNS(=O)(=O)c3ccc(C)cc3)C2=N)n1 | 22.6% (active)
63 | O=C(CN1CCCCC1)NC(=O)Nc1ccccc1F | -2.79%
64 | O=C(C1CCCN1S(=O)(=O)c1ccccc1)N1CCc2ccccc2C1 (centres undefined) | 1.67%
65 | Cc1cccc(NC(=O)CSc2nnc(CCNC(=O)OC(C)(C)C)o2)c1C | 2.63%
66 | CC(C)(C)c1cc(=O)n2c(nc3ccccc32)[nH]1 | 0.39%
67 | O=C(NC1CCCCN(Cc2cccc(C(F)(F)F)c2)C1=O)c1ccccc1I (centres undefined) | -2.03%
68 | CCOC(=O)C(=O)N(Cc1ccccc1)c1ccccc1C(=O)Nc1cc(OC)ccc1OC | 1.4%
69 | CCc1ccccc1NC(=O)CSc1nnc(-c2cccs2)o1 | 1.37%

Row | SMILES | inhibition
70 | CCOC(=O)/C(=N\Nc1ccccc1Cl)N(C)C1CCS(=O)(=O)C1 (centres undefined) | 23.3% (active)
71 | Nc1ncnc2c1ncn2[C@@H]1O[C@H](C(=O)N2CCSC2)[C@@H](O)[C@H]1O | 2.48%
72 | CC(C)c1ccc(C(=O)OC2CCOC2=O)cc1 (centres undefined) | 0.68%
73 | Cc1cccc(N2CCN(Cc3c(C)n(C)n(-c4ccccc4)c3=O)CC2)c1C | -0.95%
74 | COC(=O)[C@]12C[C@H](CC(=O)NCc3ccccc3)C(=O)N(CCc3ccc(OC)c(OC)c3)C1=C[C@H](C(C)(C)C)O[C@@H]2C | -1.24%
75 | CC(C)(C)Cc1c(C2CCCCC2)nc2ccc(Br)cn12 | 0.2%
76 | Fc1cccc(Cc2c(-c3cccc(Cl)c3)nc3ccc(Br)cn23)c1 | 1.63%
77 | COC(=O)c1nc(NC(=O)c2ccc(C(C)(C)C)cc2)n[nH]1 | 87.5% (active)
78 | Cc1ccc(C2=CCN(C)C(=O)N2c2ccc(Cl)cc2)cc1 | -4.14%
79 | Cc1ccnc(SC2CC(=O)N(c3ccccc3)C2=O)n1 (centres undefined) | -0.14%
80 | CCCc1nc2c3ccccc3ccn2c1Cc1ccccc1C(F)(F)F | 22.9% (active)
81 | COc1ccc(C(=O)NCCSc2ccccc2C)cc1 | 0.98%
82 | COc1ccc(-c2nn(-c3ccccc3)cc2CN2CCCO2)c(F)c1 | -0.87%
83 | Cc1ccc(Cn2nnc3c(=O)n(CC(=O)N4CCCCC4)cnc32)cc1 | 0.43%
84 | CC(C)CSc1nnc(-c2cccnc2)n1Cc1ccccc1 | -0.61%
85 | O=C(CN1CCC(NC(=O)NCc2ccccc2)CC1)Nc1ccc2c(c1)OCCO2 | 1.96%
86 | Cc1cc([N+](=O)[O-])nn1CCCC(=O)Nc1cccnc1Cl | 1.45%
87 | O=[N+]([O-])c1ccc(COc2ccccc2CN2CCOCC2)cc1 | -1.96%
88 | Cc1ccc(C(=O)OCC(=O)NC2CCCCCCC2)cc1C | 0.37%
89 | O=C(COc1ccccc1)Nc1ccc(N2CCN(C(=O)c3cccs3)CC2)cc1 | 44.9% (active)
